ABCB6 inh 2: human ABCB6 transporter inhibition | Q9NP58 | K562-ABCB6 porphyrin accumulation, flow cytometry, 1 h; active compounds read low | fluorescence ratio to DMSO, % at 10 µM | actives 0.19% (n = 360,000) | AID 602162;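 active means fluorescence ratio to DMSO below 75%, the collection mean minus 3 SD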;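 further: signal is porphyrin accumulated inside mitochondria; 100% equals median channel fluorescence of DMSO control wells; lower ratio means ABCB6 inhibition with less porphyrin fluorescence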
Exocytosis inh: lytic granule exocytosis inhibition. TALL-104 LAMP-1 surface exposure, flow cytometry; cells stimulated with thapsigargin and PMA. inhibition, % at 10 µM. actives 0.66% (n = 360,000). AID 651702;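 active means inhibition above about 55%, limit read from the data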
NR1D1 modulator: Rev-erb alpha (human) modulation; Rev-erbα–FITC-DNA binding, fluorescence polarization, 90 min; activity, % at 10 µM; actives 0.79% (n = 370,000); AID 1259318;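 active means activity above about 14%, limit read from the data; passing the limit was not always enough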;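 further: 0% = DMSO wells with 35 nM protein and 100% = DMSO wells with 750 nM protein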
Target sequence (P20393 whole entry, looked up): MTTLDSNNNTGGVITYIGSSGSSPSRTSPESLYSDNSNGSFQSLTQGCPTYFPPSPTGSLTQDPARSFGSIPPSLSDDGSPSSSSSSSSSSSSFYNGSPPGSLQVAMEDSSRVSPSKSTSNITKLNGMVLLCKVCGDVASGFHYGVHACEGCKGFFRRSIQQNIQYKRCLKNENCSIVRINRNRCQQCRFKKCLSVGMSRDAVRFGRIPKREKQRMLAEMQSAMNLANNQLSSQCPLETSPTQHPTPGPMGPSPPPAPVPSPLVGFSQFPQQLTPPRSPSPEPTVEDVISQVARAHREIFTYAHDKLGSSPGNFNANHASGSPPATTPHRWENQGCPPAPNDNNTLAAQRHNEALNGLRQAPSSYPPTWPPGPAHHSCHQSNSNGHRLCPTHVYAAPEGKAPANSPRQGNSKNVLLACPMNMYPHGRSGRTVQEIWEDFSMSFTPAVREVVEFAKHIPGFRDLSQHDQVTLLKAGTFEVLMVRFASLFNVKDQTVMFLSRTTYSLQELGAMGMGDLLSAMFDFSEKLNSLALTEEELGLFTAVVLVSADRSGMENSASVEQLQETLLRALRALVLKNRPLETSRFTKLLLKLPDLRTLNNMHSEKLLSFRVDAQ
PG9 Ab binder: small molecules binding HIV-1 gp120 antibody PG9; inhibition, % at 6.7 µM; actives 0.43% (n = 360,000); TR-FRET gp120-PG9 antibody binding; in the data active means inhibition above about 8.5%
VLA-4 inh: inhibition in a human VLA-4 binding assay | P13612 | actives 0.2% (n = 330,000) | inhibition, % (about 7 µM as worked out from the volumes in the protocol) | AID 2557 | VLA-4 expressing cells, ligand binding flow cytometry; in the data active means inhibition above about 50%
VLA-4 mod pick: confirmation of allosteric modulators of human VLA-4 integrin; shares compounds with VLA-4 inh; U937 cells, HUTS-21 LIBS mAb binding, flow cytometry; LDV ligand present at threefold Kd; inhibition, % at 6.7 µM; actives 2% (n = 1,300); AID 2813; in the data active means inhibition above about 40%;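 further: 0% = ligand without compound and 100% = no ligand background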
ABCB6 inh CP1: inhibitors of human ABC transporter ABCB6 | shares compounds with ABCB6 inh 2 | K562-ABCB6 porphyrin accumulation, flow cytometry, 1 h; active compounds read low | ratio response (% of DMSO), % at 10 µM | 700 tested, under 10 active;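 active means repeat-averaged ratio response below 75% of DMSO, the collection mean minus 3 SD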;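 further: median porphyrin fluorescence at 575 nm with 488 nm excitation from mitochondria; lower ratio means less porphyrin signal so ABCB6 inhibition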
Granule exo CP1: lytic granule exocytosis inhibition | shares compounds with Exocytosis inh | TALL-104 cells, LAMP-1 externalization, flow cytometry; stimulated with PMA plus thapsigargin | inhibition, % at 10 µM | actives 11% (n = 1,500); in the data active means inhibition above about 60%;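 further: 0% = stimulated vehicle wells and 100% = unstimulated wells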
* hit, by the source's call; . = no result given. Sampled rows, rich in hits. Any-hit rate of the full collection: about 2%.

SMILES | ABCB6 inh 2 | Exocytosis inh | NR1D1 modulator | PG9 Ab binder | VLA-4 inh | VLA-4 mod pick | others
C=C1[C@H]2CC[C@H]3[C@]4(C)C[C@H](O[C@H]5O[C@H](CO)[C@@H](OS(=O)(=O)O)[C@H](OS(=O)(=O)O)[C@H]5OC(=O)CC(C)C)C[C@@H](C(=O)O)[C@H]4CC[C@]3(C2)[C@H]1O | 96 | -8 | 4 | -1 | 57* | 3
CCN(CC)c1ccc(N=Cc2c(O)n(Cc3ccccc3)c(=O)[nH]c2=O)cc1 | 106 | 1 | 1 | -1 | -7 | -22
CCOc1cccc(CNCCc2c(C)[nH]c3ccc(OC(F)(F)F)cc23)c1O | 90 | 78* | 5 | -1 | 65* | 39 | Granule exo CP1=83*
O=C(O)c1cc2ccccc2n1C1CCN(Cc2ccccc2)CC1 | . | . | -3 | . | . | .
COC(=O)C1=C(c2cccc(OCc3ccccc3)c2)C[C@@H]2CC[C@H]1N2C(=O)NCCOc1ccc(OC)cc1 | 93 | 9 | -1 | -1 | -9 | .
COc1ccc(C(=O)OC2C[C@H]3CC[C@@H](C2)N3O)cc1OC (some centres undefined) | 93 | -15 | -1 | -1 | -18 | 1
CCOC(=O)[C@]12Cc3ccccc3[C@H]1N(C)C(=O)c1cc(OC)ccc12 | 95 | -7 | -5 | 2 | . | .
NC(Cc1ccccc1)[P+](=O)O (centres undefined) | . | . | 3 | . | . | .
CCC(C)N1C(=O)NC(=O)C2(Cc3c(ccc4ccccc34)N(C)C2)C1=O (centres undefined) | 89 | 60* | -5 | -1 | -11 | . | Granule exo CP1=-11
Nc1c(C(=O)NCc2ccco2)c2nc3ccccc3nc2n1Cc1ccccc1 | 95 | 22 | 2 | 0 | -2 | .
O=c1[nH]c(=S)n(Cc2ccc(F)cc2)c(O)c1/C=N/N1CCCCC1 | 90 | -1 | 0 | 0 | 56* | -7
CCCCn1c(O)c(C(C)=NC(C)c2ccccc2)c(=O)[nH]c1=O (centres undefined) | 72* | -2 | 3 | 0 | 22 | . | ABCB6 inh CP1=99
CCCCn1c(O)c(C(CC)=Nc2ccc(OCC)cc2)c(=O)[nH]c1=O | 74* | 0 | -2 | 2 | 15 | . | ABCB6 inh CP1=98
O=C(NCCN1CCC2(CC1)C(=O)NCN2c1ccccc1)c1ccc(OC(F)(F)F)cc1 | . | . | 3 | -1 | . | .
CN1[C@@H]2CC[C@H]1CC(OC(=O)C1C=Nc3ccccc31)C2 (some centres undefined) | 95 | 0 | 1 | -1 | 51* | 11
O=C(CN1CCOCC1)c1cccc2ccccc12 | 96 | -2 | 7 | 0 | 21 | .
CCCCCCC[n+]1ccc(-c2cc[n+](CCCCCCC)cc2)cc1 | 97 | -1 | -4 | -1 | -12 | .
CCCCCCCSc1cc(OC)c(CCNC)cc1OC | 98 | 85* | 3 | -4 | 61* | 0 | Granule exo CP1=48
Nc1cc(Cl)c2nonc2c1[N+](=O)[O-] | 86 | 16 | -4 | 3 | 50* | 32
Cc1[nH]c2ccc(OC(F)(F)F)cc2c1CCNCc1cccc([N+](=O)[O-])c1 | 93 | 24 | 4 | 1 | 39 | .
CN1CC[C@@H]2CN[C@H](c3ccccc3Br)C[C@@H]21 | . | . | 4 | -3 | . | .
COc1ccc(-n2c(/C=C/c3ccc(O)cc3)nc3ccccc3c2=O)cc1 | 118 | 4 | -1 | 0 | -10 | .
COC(=O)C1=C(c2cccc(OCc3ccccc3)c2)C[C@@H]2CC[C@H]1N2C(=O)NCCCOC(C)C | 101 | 98* | 0 | -1 | -2 | . | Granule exo CP1=-4
N#Cc1ccc(NC(=S)N2Cc3ccc(Br)cc3-n3nncc3C2)cc1 | . | . | -4 | 1 | . | .
CC(C)C(CN1CCC(C)(c2cccc(O)c2)[C@@H](C)C1)NC(=O)C1Cc2ccc(O)cc2CN1 (some centres undefined) | . | . | -3 | 0 | . | .
c1cncc(-c2ccc3n2Cc2cnnn2-c2ccccc2-3)c1 | . | . | 0 | . | . | .
CCOC(=O)c1c(-n2c(C)cc(/C=C3/C(=O)NC(=O)N(CC)C3=O)c2C)sc2c1CCCC2 | 73* | 13 | 6 | 0 | 0 | . | ABCB6 inh CP1=107
